Assay results from PubChem BioAssay (NCI).
Compounds without any hit were thinned out: in the full panel of roughly 83,000, 20% have a hit.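 Growth was measured after 48 h exposure to one concentration of compound in 96-well plates. Values under 10 count as active.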 The source made the active and inactive calls.

tested on: OVCAR-8 ovarian; experiment: NCI-60 one-dose screen, 48 h (100 = growth as untreated, 0 = no growth, -100 = all killed); conditions: 10 µM unless noted
Procedure: Growth inhibition of the OVCAR-8 human tumor cell line is measured as a screen for anti-cancer activity. Cells are grown in 96 well plates and exposed to the test compound for 48 hours. Compounds are tested at a single concentration, which is 10^-5 M for most compounds. The reported endpoint is percent growth (GI% or GIPRCNT), where numbers from 0 - 100% represent growth inhibition, and numbers from -100% - 0 represent cell death. For example, a value of 40 represents 60% growth inhibition. A value of 0 means no net growth occurred over the course of the experiment. A value of -40 indicates 40% of cells at the beginning of the experiment died by the end of the experiment. A value of -100 means all cells are dead at the end of the experiment.
NCI-60 Human Tumor Cell Lines Screen was performed using the standard one-dose NCI protocol, which is described in more detail at https://dtp.cancer.gov/discovery_development/nci-60/default.htm.
Compounds with GIPRCNT values below 10 were considered active. Activity score was based on GIPRCNT using the following formula: […]
Score is 0 for GIPRCNT values of 100 or above, 50 for GIPRCNT values of 0, and 100 for GIPRCNT values of -100.

SMILES | growth
Oc1c(Br)cc(Br)cc1Br.[Cu+2] | 103% (inactive)
CC(=O)OC1CCC2(C)C(=CCC3C4CC(CN5CC5)C(=O)C4(C)CCC32)C1 (stereo not given) | 85% (inactive)
CC(=O)N1N=C(c2ccccc2)CC1c1sc(N(CCCl)CCCl)nc1Cl (stereo not given) | 95.8% (inactive)
COc1ccccc1N1CCN(CCc2c[nH]c3cc4c(cc23)OCO4)CC1 | 88.4% (inactive)
c1cnc2c(c1)ccc1ncccc12 | 94.4% (inactive)
O=C1NC(=O)C(=Cc2cn(Cc3ccccc3)c3ccccc23)C(=O)N1 | 81.1% (inactive)
OC1CCCCC1N1CCC(c2ccccc2)CC1 (stereo not given) | 103% (inactive)
CC(=O)[O][Hg][c]1nc2c(c(=O)n(C)c(=O)n2C)n1C | 95.2% (inactive)
Oc1ccc(Br)cc1CN1CCN(Cc2ccc(Cl)cc2)CC1 | 60.6% (inactive)
O=S(=O)(Cl)c1ccccc1 (tested in a mixture with another compound) | 108% (inactive)
O=C(NCc1ccc([N+](=O)[O-])cc1)Nc1ccc(S(=O)(=O)F)cc1 | 80% (inactive)
O=C(CCl)NCNC(=O)CCl | 92.4% (inactive)
Cc1cc(CCl)c(C)cc1CCl | 61.7% (inactive)
O=[N+]([O-])c1cc([N+](=O)[O-])c(Cl)c(Cl)c1Cl | -41.1% (active)
CC1(C)N=C(N)N=C(N)N1c1ccc(OCCCCNC(=O)Nc2cccc(S(=O)(=O)F)c2)c(Cl)c1 | 29.2% (inactive)
CN(Cc1cccnc1)N=O | 98.6% (inactive)
O=C(N/N=C/c1ccc(N(CCCl)CCCl)cc1)c1cc(=O)[nH]c(=O)[nH]1 | 93.5% (inactive)
C=C=[CH][Sn]([c]1ccccc1)([c]1ccccc1)[c]1ccccc1 | -30% (active)
CNC(=O)Oc1ccccc1-c1ccccc1 | 103% (inactive)
CSc1ccccc1NP1(=O)OCC(C)([N+](=O)[O-])CO1 (stereo not given) | 98% (inactive)

SMILES | growth
CC(C)CCC1(CCO)C(=O)NC(=S)NC1=O | 101% (inactive)
C[CH2][Pb]([CH2]C)([CH2]C)[O]C(=O)COc1ccccc1 | 9.05% (active)
Fc1ccc(C2=NN(c3ccccc3)C(c3sc(N(CCCl)CCCl)nc3Cl)C2)cc1 (stereo not given) | 87.5% (inactive)
CCOCC1(CCc2ccccc2)C(=O)NC(=S)NC1=O | 107% (inactive)
CCCCNCCc1ccccn1 | 102% (inactive)
N#[N+]c1nc2nc(N)[nH]c(=O)c2[nH]1 | 100% (inactive)
CC1(C)CC(=O)CC(C)(C)N1N=O | 102% (inactive)
O=C(CC1(O)C(=O)Nc2ccc(F)cc21)c1ccc(C(=O)NCC2CCC3(CC2)OOC2(CCCCC2)OO3)cc1 (stereo not given) | 19.7% (inactive)
CC[C@@H](C)/C=C(C)/C=C/C(=O)c1c(O)c(-c2ccc(O)cc2)cn(O)c1=O | 4.95% (active)
CC1CC=CCC12C(=O)NC(=S)NC2=O (stereo not given) | 104% (inactive)
Cc1cccc(N=C2c3cc([N+](=O)[O-])ccc3-c3c2cc([N+](=O)[O-])cc3[N+](=O)[O-])c1 | 64.5% (inactive)
CC(=O)O[C@H]1CCC2C3CCC4=C/C(=N/O)CCC4(C)C3CCC21C (stereo not given in full) | 99.3% (inactive)
O=C1c2ccccc2C(=O)N1[N+](=O)[O-] | 100% (inactive)
CC(C)(C)[Si](C)(C)OC1[C@@H](O[Si](C)(C)C(C)(C)C)[C@@H](CNC(=O)NC(=O)CF)O[C@H]1n1cnc2c(NC(=O)Nc3ccccc3)ncnc21 (stereo not given in full) | 51.4% (inactive)
ClCCN(CCCl)c1ccc(C=NCCc2c[nH]c3ccccc23)cc1 | 74.8% (inactive)
C[C@]12CC[C@H](OC3OC(O)C(O)C(O)C3O)C=C1CCC1C2CC[C@]2(C)[C@@H](c3ccc(=O)oc3)CC[C@]12O (stereo not given in full) | 110% (inactive)
NC(=O)SCC(=O)Nc1ccc([As](=O)(O)O)cc1 | 83.4% (inactive)
COc1ccc(NP2(=O)OCC(C)(N)CO2)cc1 (stereo not given) | 101% (inactive)
COc1cc(N(CCCl)CCCl)ccc1C=Nc1ccccc1C(=O)O | 92.9% (inactive)
COc1cc[c]([Hg][Cl])cc1 | 69.8% (inactive)
